cFRET/donor change data for 78 compounds are collected here from the supplement of paper PMC9877034.

Where a name gives a salt, the structure may show the parent alone. Over roughly 1,000 compounds, “cFRET/donor change relative to DMSO, normalised to beta-lapachone positive control (supercomplex I-IV assembly)” has its median near 0.18; the lowest 2% begin near -1. This excerpt belongs to a sample that is enriched for the lowest values.

This assay has as its system C2C12 (NDUFB8-AcGFP / COX8A-DsRed-Monomer FRET reporter). The assay is described as follows: cFRET/donor change relative to DMSO, normalised to beta-lapachone positive control (supercomplex I-IV assembly) (fraction of beta-lapachone effect); higher = more respiratory supercomplex assembly. The following applies: 40 µM; 24 h. The protocol:
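Cells were treated with 40 uM compound for 24 h and imaged on an IN Cell Analyzer 6000. Corrected FRET was divided by donor signal (cFRET/donor) and measured in two replicate experiments. The score is (mean cFRET/donor of compound - mean DMSO) / (mean beta-lapachone 40 uM - mean DMSO). Compounds flagged for prominent cell death, abnormal morphology or decreased cell number were excluded.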
Turning to `CN(CCCOc1ccc(Cc2ccccc2)cc1)CCC(=O)O`, the cFRET/donor change was 0.52.
As to `NCCCCN` [Putrescine dihydrochloride], the cFRET/donor change is 0.0353.
For the compound `CS(=O)(=O)c1ccc(-n2nc(C(F)(F)F)cc2-c2ccc(F)cc2)cc1`, the cFRET/donor change was 0.187.
Then `COc1ccc(/C=C/c2nc(NCCCN(C)C)c3ccccc3n2)cc1`, with 0.418; and `Cc1cccc(-c2[nH]ncc2-c2ccc3ncccc3n2)n1`, with 0.0385; and `CO[C@H]1O[C@@H]2O[C@@]3(C)CC[C@H]4[C@H](C)CC[C@@H]([C@H]1C)[C@@]24OO3` [Artemether], with 0.954.
For the compound `NCC(O)c1ccc(O)c(O)c1` (racemic) [(±)-Norepinephrine (+)bitartrate], the cFRET/donor change is -0.03.
Then `O=c1c(-c2ccc(O)cc2)coc2cc(O)ccc12` [Daidzein], with 0.201; and `O=C(CCc1ccncc1)NNC(=O)N1Cc2ccccc2Oc2ccc(Cl)cc21`, with 0.597; and `COc1cccc(OC)c1-c1cc(C(=O)NC2(C(=O)O)C3CC4CC(C3)CC2C4)nn1-c1ccc(C(=O)N(C)CCCN(C)C)cc1C(C)C` (stereo not drawn), with 0.153.
Regarding `CN1[C@@H]2CC[C@H]1C[C@@H](OC(=O)C(O)c1ccccc1)C2` (mixture of isomers) [DL-Homatropine hydrobromide], the cFRET/donor change was found to be 0.0655.
On to `COc1ccc(CCn2nnnc2C2(c3ccc(C)cc3)CC2)cc1` [Mephetyl tetrazole], for which the cFRET/donor change was found to be 0.388.
Regarding `CC(C)c1c(C(=O)Nc2ccccc2)c(-c2ccccc2)c(-c2ccc(F)cc2)n1CC[C@@H](O)C[C@@H](O)CC(=O)O` [Atorvastatin calcium salt trihydrate], the cFRET/donor change is -0.0539.
Then `COc1ccc2c(c1)CC[C@@H]1[C@@H]2CC[C@]2(C)[C@@H](NCCCCCCN3C(=O)CCC3=O)CC[C@@H]12`, with 0.325.
Take `Cc1c(O)cccc1C(=O)N[C@@H](CSc1ccccc1)[C@H](O)CN1C[C@H]2CCCC[C@H]2C[C@H]1C(=O)NC(C)(C)C` [Nelfinavir mesylate hydrate]: the cFRET/donor change came to -0.54.
As to `CCCCCCCCCCCCCCC[C@H](O)[C@H](N)CO` (racemic) [DL-erythro-Dihydrosphingosine], the cFRET/donor change was determined as 0.48.
Then `c1cnc2cc3c(cc2n1)[C@@H]1CNC[C@H]3C1` [Varenicline tartrate], with 0.22; and `CN(C)CCC(c1ccc(Br)cc1)c1ccccn1` (single isomer, unassigned; (+)) [(+)-Brompheniramine maleate], with 0.114.
With `Cn1c(=O)c2nc[nH]c2n(C)c1=O` [Theophylline], the cFRET/donor change stood at 0.334.
Regarding `Cc1cc(Cl)ccc1OCCCC(=O)NO` [Droxinostat], the cFRET/donor change is 0.131.
Then `CCN(c1nc(N)c(C(=O)NC(=N)N)nc1Cl)C(C)C` [5-(N-Ethyl-N-isopropyl)amiloride], with -1.88; and `Cc1cn(C2C=CC(CO)O2)c(=O)[nH]c1=O` (stereo not drawn) [2',3'-didehydro-3'-deoxythymidine], with 0.515.
As to `O=C1/C(=C/c2cccs2)CC/C1=C\c1cccs1`, the cFRET/donor change amounted to 0.584.
Turning to `COc1ccccc1CNC1CCCNC1c1ccccc1` (stereo not drawn), the cFRET/donor change was determined as 0.266.
Turning to `Cc1cc(Nc2ncc3cc(-c4c(Cl)cccc4Cl)c(=O)n(C)c3n2)ccc1F`, the cFRET/donor change stood at -0.253.
`Nc1nc2ccc(Cl)cc2n2c(-c3ccccc3)nnc12` had a cFRET/donor change of -1.23.
Then `CCOc1nc2cccc(C(=O)OC(C)OC(=O)OC3CCCCC3)c2n1Cc1ccc(-c2ccccc2-c2nn[nH]n2)cc1` (stereo not drawn) [Candesartan cilexetil], with 0.942.
Then `Nc1ncnc2c1ncn2[C@@H]1O[C@H](COP(=O)(O)OP(=O)(O)OP(=O)(O)OP(=O)(O)OC[C@@H]2O[C@H](n3cnc4c(N)ncnc43)C(O)[C@@H]2O)[C@H](O)C1O` (stereo partly drawn) [P1,P4-Di(adenosine-5')tetraphosphate triammonium], with 0.0746.
Then `CCOC(=O)c1ccc(C#Cc2ccc3c(c2)C(C)(C)CCS3)nc1` [Tazarotene], with 0.454.
On to `c1ccc(C(NCCNC(c2ccccc2)c2ccccc2)c2ccccc2)cc1`, for which the cFRET/donor change was found to be 0.0957.
Then `C[C@]12C=CC(=O)C=C1CC[C@@H]1C2=CC[C@]2(C)[C@@H](C(=O)CN3CCN(c4cc(N5CCCC5)nc(N5CCCC5)n4)CC3)CC[C@@H]12`, with -1.85; and `CN1[C@@H]2CC[C@H]1C[C@@H](OC(c1ccccc1)c1ccccc1)C2` [Benztropine mesylate], with 0.586; and `CO[C@H]1C[C@@H]2CC[C@@H](C)[C@@](O)(O2)C(=O)C(=O)N2CCCC[C@H]2C(=O)O[C@H]([C@H](C)C[C@@H]2CC[C@@H](OC(=O)C(C)(CO)CO)[C@H](OC)C2)CC(=O)[C@H](C)/C=C(\C)[C@@H](O)[C@@H](OC)C(=O)[C@H](C)C[C@H](C)/C=C/C=C/C=C/1C` [Temsirolimus], with -0.55.
Compound `CN1CCN(CCCN2c3ccccc3Sc3ccc(C(F)(F)F)cc32)CC1` [Trifluoperazine dihydrochloride] displayed a cFRET/donor change of 0.794.
Consider `Cc1cccc(C)c1NC(=O)C(C)N` (stereo not drawn) [Tocainide hydrochloride], for which the cFRET/donor change amounted to 0.415.
For the compound `NC(C(=O)O)C(O)C(=O)O` (racemic) [DL-threo-beta-hydroxyaspartic acid], the cFRET/donor change was -0.112.
In turn, `CC(=O)NC[C@H]1CN(c2ccc(N3CCOCC3)c(F)c2)C(=O)O1` [Linezolid] showed a cFRET/donor change of 0.372.
`O=C(O)c1cc(=O)c2ccccc2[nH]1` [Kynurenic acid]: the cFRET/donor change is -0.161.
Then `Oc1cc2c(c(Cl)c1O)CCNCC2c1ccccc1` (racemic) [(±)-6-Chloro-PB hydrobromide], with 2.85; and `CCOc1ncc(S(=O)(=O)N2CCN(CC)CC2)cc1-c1nc(=O)c2nn(CCOC)c(CC)c2[nH]1` [Gisadenafil besylate salt], with 0.0753; and `CCCCS(=O)(=O)N[C@@H](Cc1ccc(OCCCCC2CCNCC2)cc1)C(=O)O` [Tirofiban hydrochloride monohydrate], with 0.174.
Then `CC1CCN=C(N)S1` (racemic) [(±)-AMT hydrochloride], with 0.00413.
For `O=C1NC(=O)/C(=C\c2ccc3nccnc3c2)S1`, the cFRET/donor change was found to be 2.84.
Then `CN(C)CCC(c1ccc(Br)cc1)c1ccccn1` (racemic) [(±)-Brompheniramine maleate], with 0.0175; and `COC1=C(OC)C(=O)c2ccccc2C1=O` [2,3-Dimethoxy-1,4-naphthoquinone], with 0.433; and `O=C(O[C@@H]1C[C@@H]2C[C@H]3C[C@H](C1)N2CC3=O)c1c[nH]c2ccccc12` [Dolasetron mesylate hydrate], with 0.115.
Then `CN(CCOc1ccc(NS(C)(=O)=O)cc1)CCc1ccc(NS(C)(=O)=O)cc1` [Dofetilide], with 0.532; and `N[C@H](C(=O)O)[C@H](O)c1ccc(O)c(O)c1`, with 0.419.
`COc1cc(/C=C/C(=O)N2CCC=CC2=O)cc(OC)c1OC` [Piperlongumine] returned a cFRET/donor change of -0.315.
Then `CCN(CC)CCCC(C)Nc1c2ccc(Cl)cc2nc2ccc(OC)cc12` (stereo not drawn) [Quinacrine dihydrochloride], with -4.52.
Turning to `O=c1cc(-c2ccc(O)cc2)oc2cc(O)cc(O)c12` [Apigenin], the cFRET/donor change is -1.74.
Then `C[N+](C)(C)CCO.[Br-]` [Choline bromide], with 0.313; and `COc1ccc(CCNc2nc(N3CCc4cc(OC)c(OC)cc4C3)c3cc(OC)c(OC)cc3n2)cc1OC`, with 0.14.
Then `CCN1CCCC1CNC(=O)c1cc(S(N)(=O)=O)ccc1OC` (single isomer, unassigned; (-)) [(-)-Sulpiride], with 0.312.
Then `CC[C@@]1(O)C(=O)OCc2c1cc1n(c2=O)Cc2cc3c(CN(C)C)c(O)ccc3nc2-1` [Topotecan hydrochloride hydrate], with -3.92; and `CNS(=O)(=O)CCc1ccc2[nH]cc(C3CCN(C)CC3)c2c1` [Naratriptan hydrochloride], with 0.347.
In turn, `CC1=C(C)C(=O)C(CCCCC#CCCCC#CCO)=C(C)C1=O` came in with a cFRET/donor change of 0.121.
Then `NS(=O)(=O)C#Cc1ccccc1` [Pifithrin-mu], with 0.551; and `O=C(O)COCCN1CCN(C(c2ccccc2)c2ccc(Cl)cc2)CC1` (stereo not drawn) [Cetirizine dihydrochloride], with 0.511.
`c1ccc2c(c1)CC(N1CCN(c3cccc4c3OCCO4)CC1)C2` came in with a cFRET/donor change of 0.201.
On to `CCOC(=O)[C@H](CCc1ccccc1)N[C@@H](C)C(=O)N1[C@H](C(=O)O)C[C@H]2CCCC[C@@H]21` [Trandolapril], for which the cFRET/donor change is -0.23.
In turn, `CC(C)[C@H](N)C(=O)OCC(CO)OCn1cnc2c(=O)[nH]c(N)nc21` (stereo partly drawn) [Valganciclovir hydrochloride hydrate] came in with a cFRET/donor change of -0.064.
Then `CCc1cncnc1N1CCN(Cc2nc3ccc(C(F)(F)F)cc3[nH]2)CC1`, with 0.351; and `Nc1ccn([C@@H]2O[C@H](CO)[C@@H](O)C2(F)F)c(=O)n1` [Gemcitabine hydrochloride], with 0.261; and `COc1cc2nc(N(C)CCCNC(=O)C3CCCO3)nc(N)c2cc1OC` (stereo not drawn) [Alfuzosin hydrochloride], with 0.0541.
Then `Cn1c(=O)c(-c2c(Cl)cccc2Cl)cc2cnc(Nc3ccc(N4CCOCC4)cc3)nc21`, with -0.227.
Then `COc1cc2ncnc(Nc3cccc(Cl)c3)c2cc1OC` [Tyrphostin AG 1478], with 0.19; and `COC(=O)C1=C(C)NC(C)=C(C(=O)OC2CCCN(Cc3ccccc3)C2)C1c1cccc([N+](=O)[O-])c1` (stereo not drawn) [Benidipine hydrochloride], with 0.367.
Turning to `Cc1cc2c(cc1Cl)N(C(=O)Nc1cccc3ncccc13)CC2`, the cFRET/donor change came to -0.136.
The compound `CN(C)c1cc2c(Nc3ccc4c(cnn4Cc4ccccc4)c3)ncnc2cn1` displayed a cFRET/donor change of -7.46.
Compound `N[C@H](C(=O)O)[C@H](Cc1ccccc1)C(=O)O` [L-Beta-threo-benzyl-aspartate] yielded a cFRET/donor change of -0.122.
In turn, `Cc1ccc(O)c(N=Nc2ccccc2)n1` came in with a cFRET/donor change of 0.375.
`O=C(c1ccc(OCCCc2c[nH]cn2)cc1)C1CC1` [Ciproxifan hydrochloride] registered a cFRET/donor change of 0.224.
Then `CN(C)c1nc(N)c(C(=O)NC(=N)N)nc1Cl` [5-(N,N-Dimethyl)amiloride hydrochloride], with 0.174; and `NCCCS(=O)(=O)O` [3-Amino-1-propanesulfonic acid sodium], with -2.05; and `CN(c1ccccc1CNc1nc(Nc2ccc3c(c2)CC(=O)N3)ncc1C(F)(F)F)S(C)(=O)=O`, with 0.036.
Then `CN(C)CCCc1cc(C(=O)Nc2ccc(-c3ccncc3)cc2)ccc1O`, with 0.377; and `COc1cc(Nc2c(C#N)cnc3cc(OCCCN4CCN(C)CC4)c(OC)cc23)c(Cl)cc1Cl` [Bosutinib], with 0.241.
